# Results: PubChem BioAssay (Tox21)
# Values joined by “and” are separate entries in the source; they are usually repeats but may differ in a detail not shown here. Equal entries are not always repeated. Records with an inconclusive call do not appear. A call without a number means that no potency is given here. Some compounds were tested as several samples or in several runs, with calls that do not always agree. Active and inactive are the calls of the source. Unless noted, calls follow the shape of the dose curve; as a rule, active = well fitted curve in the direction sought with a large enough effect in the repeat runs; inconclusive = weak or mixed curves; inactive = no such curve, though single readings can be large; an effect the other way counts as inactive or inconclusive.
# Assays:
# [1] = A CellTox Green Cytotoxicity Assay to monitor cytotoxicity in HepG2 cells - 8 hour (AID 1224890); also: nearly all actives have a fitted effect of over 45% in size
# How it was run: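 Cells and non-lytic dye reagent are dispensed together (600 HepG2 cells/well) and incubated 5 h before DMSO compound transfer. Kinetic fluorescence is then recorded in the same wells during 40 h at 37 C.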
# [2] = qHTS assay to identify small molecule antagonists of the estrogen receptor alpha (ER-alpha) signaling pathway using the BG1 cell line in the presence of 0.1 nM 17-beta-estradiol - cell viability counter screen (AID 1259241); also: nearly all actives have a fitted effect of over 40% in size
# How it was run: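 The cell line endogenously expresses full-length ER-alpha and carries four EREs driving luciferase. Cells are cultured 5 days hormone-free, treated 22 hr with compounds and 0.1 nM estradiol, then viability is read by fluorescence.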
# [3] = qHTS assay to identify small molecule antagonists of the androgen receptor (AR) signaling pathway using the MDA cell line in the presence of 0.5 nM R1881 - cell viability counter screen (AID 1259242); also: nearly all actives have a fitted effect of over 45% in size
# How it was run: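 Steps: plate MDA-kb2 cells, rest 5 hr at 37C without CO2; pin in compounds in DMSO; add R1881 to 0.5 nM final; incubate 16 hr; add CellTiter-Fluor, 30 min; read fluorescence.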
# [4] = qHTS assay to identify small molecule phospholipidosis (PLD) inducers (AID 1259344; active = well fitted curve in the direction sought with a large enough effect; an effect the other way counts as inactive or inconclusive)
# How it was run: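 Cells (HepG2, 900 per well) attach for 4 h, receive LipidTOX Red and compound together, incubate 24 h at 37 C, are fixed 30 min with paraformaldehyde/Hoechst, then imaged at one site per well.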
# [5] = qHTS assay to identify small molecule HDAC inhibitors (AID 1259364);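 also: wild-type HCT-116 cells with endogenous class I/II HDAC activity; top concentration of the series differs between compounds; nearly all actives have a fitted effect of over 45% in size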
# How it was run: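 Cells (HCT-116, wild type) are seeded at 1,500 per well, incubated overnight, treated with compound in DMSO for 2 hr, then developed with HDAC-Glo I/II reagent for 30 min at room temperature.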
# [6] = qHTS assay to identify small molecule HDAC inhibitors - cell viability counter screen (AID 1259365); also: series mostly up to about 92 µM; nearly all actives have a fitted effect of over 50% in size
# How it was run: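 Viability readout: CellTiter-Glo luminescence. Wild-type HCT-116 cells, 2hr compound treatment following overnight attachment at 37 C.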
# [7] = qHTS assay to identify small molecule agonists of the sonic hedgehog signaling (Shh) pathway - cell viability counter screen (AID 1259366); also: nearly all actives have a fitted effect of over 50% in size
# How it was run: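 Viability measured fluorometrically (CellTiter-Fluor, 1hr, 37C) in 3T3 Gli1-Luc reporter cells after 23hr compound exposure within a 24hr incubation at 37C/5% CO2.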
# [8] = qHTS assay to identify small molecule antagonists of the sonic hedgehog signaling (Shh) pathway - cell viability counter screen (AID 1259367); also: nearly all actives have a fitted effect of over 55% in size; also: potency is read from the fitted curve at half-maximal effect
# How it was run: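 Cytotoxicity was assessed in parallel with Shh reporter activity by measuring live-cell protease fluorescence (CellTiter-Fluor) in NIH/3T3 cells stably carrying Gli1-Luc, treated with compound under conditioned medium stimulation for 23 hr plus 1 hr reagent incubation.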
# [9] = qHTS assay to identify small molecule agonists of the sonic hedgehog signaling (Shh) pathway (AID 1259368; calls by dose curve;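 also: NIH/3T3-derived 3T3Gli1-Luc cells carrying a stable Gli1-driven firefly luciferase reporter; series mostly up to about 92 µM; nearly all actives have a fitted effect of over 15% in size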)
# How it was run: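 Cells of a mouse NIH/3T3 clone stably expressing luciferase under the Gli1 transcriptional response element are exposed to test chemicals for 24 hr at 37 C. Pathway activation is detected as a rise in luminescence.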
# [10] = qHTS assay to identify small molecule antagonists of the sonic hedgehog signaling (Shh) pathway (AID 1259369; calls by dose curve; also: nearly all actives have a fitted effect of over 45% in size; also: potency is read from the fitted curve at half-maximal effect)
# How it was run: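 Cells are plated and held 4hr at 37 C, compounds (DMSO) are pinned in, conditioned medium is added to stimulate the pathway, and after 24hr luciferase reagent is added for 30min before luminescence is read.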
# [11] = target: Estrogen receptor beta (Homo sapiens) (UniProt Q92731); assay: qHTS assay to identify small molecule agonists of the estrogen receptor beta (ER-beta) signaling pathway (AID 1259377; active = well fitted activation curve with a large enough effect in the signal ratio in the repeat runs, not every such curve was filed as active; the % refers to the signal ratio)
# How it was run: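 A UAS-controlled beta-lactamase reporter in ER-beta-UAS-bla HEK293T cells reports receptor activation. Compounds act for 16 hr at 37C in 2% charcoal-stripped serum, and a FRET substrate is read by fluorescence after 2 hours.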
# [12] = target: Estrogen receptor beta (Homo sapiens) (UniProt Q92731); assay: qHTS assay to identify small molecule antagonists of the estrogen receptor beta (ER-beta) signaling pathway (AID 1259378; active = well fitted inhibition curve with a large enough effect in the signal ratio in the repeat runs, not every such curve was filed as active; the % refers to the signal ratio)
# How it was run: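 ER-beta-UAS-bla HEK293T (GripTite) cells in 2% charcoal-stripped FBS medium were preincubated 6 hr at 37C, dosed with compound, then stimulated with 1 nM E2 (final) for 16 hr; beta-lactamase reporter read by B/G FRET fluorescence after 2 hr substrate loading.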
# [13] = qHTS assay to identify small molecule agonists of the androgen receptor (AR) signaling pathway in the presence of an antagonist - cell viability counter screen (AID 1259379);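 also: MDA-kb2 human breast cancer cells carrying an MMTV luciferase reporter; series mostly up to about 92 µM; nearly all actives have a fitted effect of over 25% in size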
# How it was run: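 Cytotoxicity is assessed by CellTiter-Fluor in MDA-kb2 cells carrying an MMTV-driven luciferase reporter. Cells receive 3.0uM nilutamide plus compounds at 15 concentrations and incubate 16 hr at 37C without CO2 before fluorescence reading.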
# [14] = qHTS assay to identify small molecule agonists of the estrogen receptor beta (ER-beta) signaling pathway - cell viability counter screen (AID 1259380); also: nearly all actives have a fitted effect of over 30% in size; also: potency is read from the fitted curve at half-maximal effect
# How it was run: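 Cytotoxicity is measured in parallel with the reporter screen: after 16 hr compound exposure at 37C and a 2 hr LiveBLAzer step, CellTiter-Glo is added to the same ER-beta-UAS-bla HEK293T wells and luminescence read after 30 min.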
# [15] = qHTS assay to identify small molecule antagonists of the estrogen receptor beta (ER-beta) signaling pathway - cell viability counter screen (AID 1259382); also: series mostly up to about 92 µM; nearly all actives have a fitted effect of over 55% in size
# How it was run: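 Cytotoxicity counter screen multiplexed with the beta-lactamase antagonist assay: GripTite HEK293T ER-beta-bla cells were treated 16 hr with test chemicals in the presence of 1nM 17-beta-estradiol, and viability was measured by CellTiter-Glo.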
# [16] = qHTS assay to identify small molecule agonists or antagonists of the thyroid stimulating hormone receptor (TSHR) signaling pathway - wild type cell line counter screen (AID 1259384; calls by dose curve; also: potency is read from the fitted curve at half-maximal effect)
# How it was run: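 Wild-type HEK293 cells were plated 18 h at 37 C/5% CO2, pin-dosed with compound plus Ro20-1724 medium, held 30 min at room temperature, then given cAMP-d2 and anti-cAMP-cryptate; fluorescence was read after 1 h. Fifteen concentrations, triplicate.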
# [17] = target: Estrogen receptor (Homo sapiens) (UniProt P03372); assay: qHTS assay to identify small molecule antagonists of the estrogen receptor alpha (ER-alpha) signaling pathway using the BG1 cell line in the presence of 0.1 nM 17-beta-estradiol (AID 1259244); also: nearly all actives have a fitted effect of over 50% in size
# How it was run: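 Antagonist mode: compounds in DMSO are pinned onto VM7Luc4E2 reporter cells, 0.1 nM final 17beta-estradiol is added, and after 22 h at 37C luciferase luminescence is measured with ONE-Glo.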
# [18] = target: Estrogen receptor (Homo sapiens) (UniProt P03372); assay: qHTS assay to identify small molecule agonists of the estrogen receptor alpha (ER-alpha) signaling pathway in the presence of an antagonist (AID 1259383; calls by dose curve; also: top concentration of the series differs between compounds; nearly all actives have a fitted effect of over 15% in size)
# How it was run: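 Agonist-mode confirmation in the presence of the ER antagonist ICI-182,780 at 10.0nM final. Breast-derived VM7Luc4E2 reporter cells were exposed to compounds for 22hr, and ERE-driven luciferase was quantified by luminescence.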
# Chain of Estrogen receptor (Homo sapiens) (P03372 whole entry, looked up): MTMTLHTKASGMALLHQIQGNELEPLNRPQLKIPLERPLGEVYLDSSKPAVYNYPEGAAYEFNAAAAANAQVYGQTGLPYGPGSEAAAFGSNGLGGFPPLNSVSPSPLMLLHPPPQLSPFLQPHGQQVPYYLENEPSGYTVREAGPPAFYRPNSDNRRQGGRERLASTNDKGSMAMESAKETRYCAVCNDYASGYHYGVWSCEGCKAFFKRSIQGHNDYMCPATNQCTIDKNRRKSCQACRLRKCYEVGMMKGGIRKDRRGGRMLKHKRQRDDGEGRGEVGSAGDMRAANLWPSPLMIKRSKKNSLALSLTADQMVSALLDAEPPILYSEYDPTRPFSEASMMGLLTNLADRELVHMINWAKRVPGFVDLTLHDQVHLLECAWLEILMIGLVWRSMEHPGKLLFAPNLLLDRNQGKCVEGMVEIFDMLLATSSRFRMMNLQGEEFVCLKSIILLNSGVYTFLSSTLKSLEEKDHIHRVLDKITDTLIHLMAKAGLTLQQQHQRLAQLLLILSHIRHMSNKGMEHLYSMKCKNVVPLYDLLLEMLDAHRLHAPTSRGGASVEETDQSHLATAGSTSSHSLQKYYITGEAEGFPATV
# Chain of Estrogen receptor beta (Homo sapiens) (Q92731 whole entry, looked up): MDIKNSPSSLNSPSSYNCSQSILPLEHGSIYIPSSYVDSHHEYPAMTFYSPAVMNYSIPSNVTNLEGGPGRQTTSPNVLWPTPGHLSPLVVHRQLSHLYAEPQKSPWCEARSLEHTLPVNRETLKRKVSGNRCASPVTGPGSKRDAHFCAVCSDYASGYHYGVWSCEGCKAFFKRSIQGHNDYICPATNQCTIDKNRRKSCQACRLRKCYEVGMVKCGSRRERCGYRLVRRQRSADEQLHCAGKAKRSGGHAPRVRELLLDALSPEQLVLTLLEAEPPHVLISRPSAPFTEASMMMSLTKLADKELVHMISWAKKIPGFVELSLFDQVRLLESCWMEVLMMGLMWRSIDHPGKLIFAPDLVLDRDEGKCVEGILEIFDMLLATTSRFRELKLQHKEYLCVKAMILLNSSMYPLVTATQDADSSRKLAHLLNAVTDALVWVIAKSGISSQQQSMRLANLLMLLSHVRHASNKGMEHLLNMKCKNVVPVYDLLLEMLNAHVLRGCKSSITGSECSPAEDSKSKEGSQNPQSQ
SMILES,Potency [1],Potency [2],Potency [3],Potency [4],Potency [5],Potency [6],Potency [7],Potency [8],outcome [9],Potency [10],Potency [11],Potency [12],Potency [13],Potency [14],Potency [15],Potency [16],Potency [17],Potency [18]
CC1(C)O[C@@H]2C[C@H]3[C@@H]4CCC5=CC(=O)C=C[C@]5(C)[C@@]4(F)[C@@H](O)C[C@]3(C)[C@]2(C(=O)CO)O1,inactive,inactive,inactive,inactive,inactive,inactive,inactive,inactive,inactive,inactive,inactive,inactive,inactive,inactive,inactive,–,–,–
CC(=O)Nc1c(I)c(NC(C)=O)c(I)c(C(=O)O)c1I,inactive,inactive,inactive,inactive,inactive,inactive,inactive,inactive,inactive,inactive,–,–,inactive,inactive,inactive,inactive,–,–
O=C1O[C@H]([C@@H](O)CO)C(O)=C1O,inactive,inactive,inactive,inactive,inactive,inactive,inactive,inactive,inactive,inactive,–,–,inactive,inactive,inactive,inactive,–,–
Cc1cc(C)nc(NS(=O)(=O)c2ccc(N)cc2)n1,inactive,inactive,inactive,inactive,inactive,inactive,inactive,inactive,inactive,inactive,–,–,inactive,inactive,inactive,inactive,–,–
O=C(O)CC(O)C(=O)O (stereo unspecified),inactive,inactive,inactive,inactive,inactive,inactive,inactive,inactive,inactive,inactive,inactive,inactive,inactive,inactive,inactive,inactive,–,–
Cc1cn([C@H]2C=C[C@@H](CO)O2)c(=O)[nH]c1=O,inactive,inactive,inactive,inactive,inactive,inactive,inactive,–,inactive,inactive,inactive,inactive,inactive,inactive,inactive,inactive,–,–
Nc1c2c(nc3ccccc13)CCCC2,inactive,inactive,inactive,–,inactive,inactive,inactive,inactive,inactive,8.63 µM (active) and 13.7 µM (active),inactive,inactive,inactive,inactive,inactive,inactive,inactive,inactive
Nc1ccc(S(N)(=O)=O)cc1,inactive,inactive,inactive,inactive,inactive,inactive,inactive,–,inactive,inactive,inactive,inactive,inactive,inactive,inactive,inactive,–,–
Cc1cccc(C)c1,inactive,inactive,inactive,–,inactive,inactive,inactive,inactive,inactive,inactive,–,–,inactive,inactive,inactive,inactive,inactive,inactive
Cc1ncc([N+](=O)[O-])n1C,inactive,inactive,inactive,–,inactive,inactive,inactive,–,inactive,inactive,–,–,inactive,inactive,inactive,inactive,inactive,inactive
CC(C)NCC(O)c1ccc(O)c(O)c1 (stereo unspecified),inactive,inactive,inactive,inactive,inactive,inactive,inactive,inactive,inactive,inactive,inactive,inactive,inactive,inactive,inactive,4.98 nM (active) and 5.87 nM (active) and 5.7 nM (active),–,–
O=C(O)c1ccccc1,inactive,inactive,inactive,–,inactive,inactive,inactive,–,inactive,inactive,–,–,inactive,inactive,inactive,inactive,inactive,inactive
CNNCc1ccc(C(=O)NC(C)C)cc1,inactive,inactive,inactive,inactive,inactive,inactive,inactive,inactive,inactive,inactive,inactive,inactive,inactive,inactive,inactive,inactive,–,–
COc1ccc(CN(CCN(C)C)c2ccccn2)cc1,inactive,inactive,inactive,inactive,inactive,inactive,inactive,inactive,inactive,inactive,–,–,inactive,50.2 µM (active) and inactive,inactive,–,–,–
CC(=O)CC(c1ccccc1)c1c(O)c2ccccc2oc1=O (stereo unspecified),inactive,inactive,inactive,inactive,inactive,inactive,inactive,68.9 µM (active) and inactive,inactive,27.4 µM (active) and inactive,–,–,inactive,inactive,inactive,–,–,–
